Records with an inconclusive call do not appear. A call without a number means that no potency is given here. The source made the active and inactive calls. Unless noted, the call rests on the fitted dose curve.
What was measured:
[1] = Cytotoxicity counterscreen for inhibitors of SARS-CoV-2 cell entry (AID 1645845); details: cell viability (SARS-CoV-2 entry assay cells); series mostly up to 57.1 µM; further: nearly all actives have a fitted effect of over 50% in size
Method in brief: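 HEK293-ACE2 cells (Expi293F stably expressing human ACE2) seeded overnight, then compound for 1 h plus 48 h at 37C. Viability as ATP content by luminescence; normalized to wells with cells and media-only wells.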

[2] = Primary qHTS to identify inhibitors of SARS-CoV-2 cell entry (AID 1645846); details: SARS-CoV-2 pseudovirus cell entry assay, luminescence; activity change, negative = inhibition: at 57.1 µM (top of the series) unless noted; series mostly up to 57.1 µM; further: nearly all actives have a fitted effect of over 45% in size
Method in brief: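 Data are normalized to wells receiving SARS-CoV-2-S pseudoparticles and those given bald particles. Entry signal was luciferase luminescence in stable hACE2 Expi293F cells, 48 hr post-infection, after 1 hr compound pretreatment.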

[3] = Primary qHTS for inhibitors of nuclear receptor binding SET domain protein 2 (NSD2) in an isogenic RCH-ACV NSD2 p.E1099K mutant (9B) (AID 1645876; active means well fitted curve in the direction sought with a large enough effect; an effect the other way counts as inactive or inconclusive; further: nearly all actives have a fitted effect of over 70% in size; further: potency means the concentration at half of the fitted maximal effect); details: RCH-ACV NSD2 E1099K (9B) viability, CellTiter-Glo, 72 h; series mostly up to 44.9 µM
[4] = Primary qHTS for inhibitors of nuclear receptor binding SET domain protein 2 (NSD2) in an RCH-ACV wild type WT cells (2C) (AID 1645877; active means well fitted curve in the direction sought with a large enough effect; an effect the other way counts as inactive or inconclusive; further: nearly all actives have a fitted effect of over 70% in size; further: potency means the concentration at half of the fitted maximal effect); details: RCH-ACV (leukaemia line) NSD2 WT (2C) viability, CellTiter-Glo, 72 h; series mostly up to 44.9 µM
Papain (Carica papaya) = Papain (Carica papaya) (UniProt P00784); test: Primary qHTS assay for inhibitors of the protease papain (AID 1645873; active means well fitted curve in the direction sought with a large enough effect; an effect the other way counts as inactive or inconclusive;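 further: papain turnover of Z-FR-AMC read as the AMC fluorescence gain over 10 min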); details: papain Z-FR-AMC cleavage, AMC fluorescence; series mostly up to 49.8 µM
[5] = biological target: Rap guanine nucleotide exchange factor 3 (Homo sapiens) (UniProt O95398); test: Confirmatory qHTS for agonist of cAMP-regulated guanine nucleotide exchange factor 3 (EPAC1) (AID 1645881; active means well fitted curve in the direction sought with a large enough effect; an effect the other way counts as inactive or inconclusive;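 further: EPAC1 catalysed release of BODIPY-GDP from Rap1B seen as fluorescence loss; nearly all actives have a fitted effect of over 75% in size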); details: EPAC1 Rap1B BODIPY-GDP exchange fluorescence; series mostly up to 154 µM
Sequence of Rap guanine nucleotide exchange factor 3 (Homo sapiens) (O95398 whole entry, looked up): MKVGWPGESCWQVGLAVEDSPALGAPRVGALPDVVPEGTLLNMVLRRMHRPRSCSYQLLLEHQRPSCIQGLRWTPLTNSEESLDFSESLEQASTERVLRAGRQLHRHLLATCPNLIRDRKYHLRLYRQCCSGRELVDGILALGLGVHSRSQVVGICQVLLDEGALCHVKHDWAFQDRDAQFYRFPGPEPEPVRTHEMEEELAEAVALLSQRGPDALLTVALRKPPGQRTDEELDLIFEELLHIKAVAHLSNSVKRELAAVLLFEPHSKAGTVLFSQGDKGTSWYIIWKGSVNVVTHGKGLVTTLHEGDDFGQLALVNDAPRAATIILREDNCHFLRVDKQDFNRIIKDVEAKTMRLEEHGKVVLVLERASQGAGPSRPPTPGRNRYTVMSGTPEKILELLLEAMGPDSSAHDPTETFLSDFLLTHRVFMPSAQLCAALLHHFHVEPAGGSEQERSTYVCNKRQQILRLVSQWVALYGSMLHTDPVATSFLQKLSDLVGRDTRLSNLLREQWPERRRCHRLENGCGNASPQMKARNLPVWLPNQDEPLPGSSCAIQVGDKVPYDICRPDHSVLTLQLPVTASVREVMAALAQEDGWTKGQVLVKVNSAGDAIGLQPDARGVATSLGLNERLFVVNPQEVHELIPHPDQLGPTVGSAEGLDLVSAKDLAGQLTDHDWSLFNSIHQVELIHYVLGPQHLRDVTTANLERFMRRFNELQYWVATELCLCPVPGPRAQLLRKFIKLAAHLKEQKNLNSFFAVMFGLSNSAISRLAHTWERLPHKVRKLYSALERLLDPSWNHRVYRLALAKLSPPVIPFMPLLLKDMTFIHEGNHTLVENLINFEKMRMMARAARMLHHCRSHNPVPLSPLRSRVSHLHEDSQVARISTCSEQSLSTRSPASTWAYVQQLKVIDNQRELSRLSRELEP

Sequence of Papain (Carica papaya) (P00784 whole entry, looked up): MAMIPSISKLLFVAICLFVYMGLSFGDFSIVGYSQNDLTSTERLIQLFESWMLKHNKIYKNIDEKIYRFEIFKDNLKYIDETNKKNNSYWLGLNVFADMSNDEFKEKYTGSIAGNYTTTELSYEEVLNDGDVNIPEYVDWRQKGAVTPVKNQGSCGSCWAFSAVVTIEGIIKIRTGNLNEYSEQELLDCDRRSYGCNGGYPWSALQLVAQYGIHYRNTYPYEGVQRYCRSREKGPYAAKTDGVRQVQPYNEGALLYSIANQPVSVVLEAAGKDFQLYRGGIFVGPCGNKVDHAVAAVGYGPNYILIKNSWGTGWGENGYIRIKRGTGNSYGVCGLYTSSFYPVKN

Question: Which outcome [1] does the source give for CCCCCCCCCC(=O)O[C@H]1CC[C@H]2[C@@H]3CCC4=CC(=O)CC[C@]4(C)[C@H]3CC[C@]12C here?
Answer: The outcome was “inactive”.

Question: What about the activity change, negative = inhibition [2] of the same molecule?
Answer: Its activity change, negative = inhibition is -15.3%.

Question: Which outcome [1] does the source give for CC(=O)O[C@H]1CC[C@H]2[C@@H]3CCC4=CC(=O)CCC4=C3C=C[C@]12C here?
Answer: Its outcome is “inactive”.

Question: And the activity change, negative = inhibition [2]?
Answer: Its activity change, negative = inhibition is -33.2%.

Question: Which results are given for C[C@]12CC[C@H](OS(=O)(=O)O)CC1=CC[C@@H]1[C@@H]2CC[C@]2(C)C(=O)CC[C@@H]12?
Answer: outcome [1]: inactive; activity change, negative = inhibition [2]: -5.13%

Question: Which results are given for O=C(O)C(Cl)(Cl)Cl?
Answer: outcome [1]: inactive; activity change, negative = inhibition [2]: -27.9%

Question: What does the source list for Oc1ccc2c3c1O[C@H]1[C@@H](O)CC[C@@]4(O)[C@@H](C2)N(CC2CCC2)CC[C@]314?
Answer: outcome [1]: inactive; activity change, negative = inhibition [2]: 1.55%

Question: Which outcome [1] does the source give for Cc1ccccc1-n1c(CF)nc2ccc(N)cc2c1=O here?
Answer: Its outcome is “inactive”.

Question: And the activity change, negative = inhibition [2]?
Answer: The activity change, negative = inhibition was -3.31%.

Question: Which outcome [1] does the source give for CC[N+](C)(CC)CCOC(=O)C(O)(c1ccccc1)c1ccccc1 here?
Answer: The outcome was “inactive”.

Question: And the activity change, negative = inhibition [2]?
Answer: Its activity change, negative = inhibition is -7.01%.

Question: What does the source list for C[C@@H]([C@H](O)c1ccccc1)N(C)C?
Answer: outcome [1]: inactive; activity change, negative = inhibition [2]: -34.9%

Question: For CCCCCCC(=O)O[C@H]1CC[C@H]2[C@@H]3CC[C@H]4CC(=O)C=C(C)[C@]4(C)[C@H]3CC[C@]12C, which outcome [1] is on record?
Answer: The outcome was “inactive”.

Question: What about the activity change, negative = inhibition [2] of the same molecule?
Answer: The activity change, negative = inhibition was -7.93%.

Question: For C[C@]12CC[C@H]3[C@@H](CC[C@@]45O[C@@H]4C(O)=C(C#N)C[C@]35C)[C@@H]1CC[C@@H]2O, which outcome [1] is on record?
Answer: Its outcome is “inactive”.

Question: And the Potency [3]?
Answer: Its Potency is 16.6 µM (active).

Question: And the Potency [4]?
Answer: The Potency was 13.2 µM (active).

Question: Which results are given for Cn1sc(Cl)cc1=O?
Answer: outcome [1]: inactive; activity change, negative = inhibition [2]: -5.28%

Question: For CCNC1(c2cccs2)CCCCC1=O (stereo unspecified), which outcome [1] is on record?
Answer: Its outcome is “inactive”.

Question: Which Potency (Papain (Carica papaya)) does the source give for [Cl-].[Cl][Pt].[NH2-].[NH2-].c1ccncc1 here?
Answer: Its Potency is “inactive”.

Question: For CC(C)(C)OC(=O)NC1[C@H]2CNC[C@@H]12 (stereo partly specified), which Potency (Papain (Carica papaya)) is on record?
Answer: The Potency was “inactive”.

Question: For CCCCCc1cc(O)c2c(c1)OC(C)(C)[C@@H]1CCC(C)=C[C@@H]21, which Potency [5] is on record?
Answer: The Potency was “inactive”.

Question: Which activity change, negative = cytotoxicity [1] does the source give for O=P(O)(O)C(Cl)(Cl)P(=O)(O)O here?
Answer: The activity change, negative = cytotoxicity was 3.8% [at 5.25 µM] (inactive).

Question: What about the activity change, negative = inhibition [2] of the same molecule?
Answer: Its activity change, negative = inhibition is -6.21% [at 5.25 µM].

Question: With C[N+]1(C)CCCCC1COC(=O)C(O)(c1ccccc1)c1ccccc1 (stereo unspecified) as the molecule, how does the outcome [1] read?
Answer: Its outcome is “inactive”.

Question: What about the activity change, negative = inhibition [2] of the same molecule?
Answer: The activity change, negative = inhibition was -8.43%.

Question: What does the source list for CCC1C(C)=NN=C(c2ccc(OC)c(OC)c2)c2cc(OC)c(OC)cc21 (stereo unspecified)?
Answer: outcome [1]: inactive; Potency [2]: inactive

Question: What does the source list for O=C/C=C/c1ccccc1?
Answer: outcome [1]: inactive; activity change, negative = inhibition [2]: -22.2%

Question: With COC(=O)C12C(=O)C(C)(O)C(=O)C1(C)C(C)=CC1C34CCC(OC3=O)C(C)(CO)C4CCC12C (stereo unspecified) as the molecule, how does the Potency [3] read?
Answer: The Potency was “inactive”.

Question: And the Potency [4]?
Answer: The Potency was “inactive”.

Question: Which results are given for CC(C)CCON=O?
Answer: outcome [1]: inactive; Potency [2]: inactive

Question: Which results are given for CCCCC[C@@H](O)C1C(=O)OC(C)[C@H](O)/C=C/C=C/C=C/C=C/C=C(\C)C(O)C(O)C(O)C[C@H](O)C[C@H](O)C[C@H](O)C[C@H](O)C[C@@H]1O (stereo partly specified)?
Answer: outcome [1]: inactive; activity change, negative = inhibition [2]: -29.9%

Question: Which results are given for O=C(OCCN1CCCCC1)C(O)(c1ccccc1)c1ccccc1?
Answer: outcome [1]: inactive; activity change, negative = inhibition [2]: -28.8%

Question: For c1ccc2sc(SNC3CCCCC3)nc2c1, which outcome [1] is on record?
Answer: The outcome was “inactive”.

Question: What about the activity change, negative = inhibition [2] of the same molecule?
Answer: Its activity change, negative = inhibition is 2.84% [at 114 µM].

Question: For C[C@H]1C2Cc3ccc(O)cc3[C@@]1(C)CCN2CC1CC1, which Potency (Papain (Carica papaya)) is on record?
Answer: The Potency was “inactive”.

Question: For CCC1(C)CC(=O)NC(=O)C1, which outcome [1] is on record?
Answer: Its outcome is “inactive [at 114 µM]”.

Question: And the activity change, negative = inhibition [2]?
Answer: The activity change, negative = inhibition was -21.5% [at 114 µM].

Question: With CC(C)(C)c1cc(O)ccc1O as the molecule, how does the Potency [5] read?
Answer: Its Potency is “inactive”.

Question: Which Potency (Papain (Carica papaya)) does the source give for O=[N+]([O-])/C=C/c1ccc2c(c1)OCO2 here?
Answer: The Potency was “inactive”.

Question: Which outcome [1] does the source give for CC(C)CCC(=O)O[C@H]1CC[C@H]2[C@@H]3CCC4=CC(=O)CC[C@]4(C)[C@H]3CC[C@]12C here?
Answer: The outcome was “inactive”.

Question: And the activity change, negative = inhibition [2]?
Answer: The activity change, negative = inhibition was -25.5%.

Question: With CN1[C@H]2CC[C@@H]1[C@@H](C(=O)O)[C@@H](OC(=O)c1ccccc1)C2 as the molecule, how does the outcome [1] read?
Answer: The outcome was “inactive”.

Question: What about the activity change, negative = inhibition [2] of the same molecule?
Answer: The activity change, negative = inhibition was -21.7% [at 114 µM].

Question: Which outcome [1] does the source give for C[C@]12CC[C@H]3[C@@H](CCC4=C(O)C(=O)CC[C@@H]43)[C@@H]1CC[C@@H]2OC(=O)CCC1CCCC1 here?
Answer: The outcome was “inactive”.

Question: What about the activity change, negative = inhibition [2] of the same molecule?
Answer: The activity change, negative = inhibition was -9.8%.

Reference: PubChem BioAssay (NCATS)
